From the supplement of paper PMC10849652
The full data set covers some 8,800 targets. This sample favours those with a hit. About 0.5% of all pairs of compound and target were hits.

Assays:
Experiment in all cases: log2 fold change, soluble protein after heating vs DMSO (PISA); higher = thermal stabilisation; K562 lysate, 10 uM; active = over 0.2 and 3.5 SD of the protein, either way, in both replicates (recomputed)
alvocidib = compound: CN1CC[C@H](c2c(O)cc(O)c3c(=O)cc(-c4ccccc4Cl)oc23)[C@H](O)C1 [alvocidib]
Summary of the method: (§1)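 Soluble protein was defined as the supernatant remaining after 21,000xg for 90 min, following pooling of heated aliquots and adjustment to 0.5% NP-40 at 4°C. Before that, crude K562 extract at 1 mg/mL protein in PBS pH 7.4 with 1 mM MgCl2 was treated with 10 μM compound for 30 min and heated for 3 min across 48°C-58°C. Quantification used TMTpro 16plex LC-MS/MS with channel sums equalised, and values are log-two fold changes in thermal stability relative to solvent controls from duplicates.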

Tubastatin A = compound: CN1CCc2c(c3ccccc3n2Cc2ccc(C(=O)NO)cc2)C1 [Tubastatin A]
Summary of the method: as §1

[1] = compound: CNC(=O)C1=CC=CC=C1NC2=NC(=NC=C2Cl)NC3=C(C=C(C=C3)N4CCOCC4)OC
Summary of the method: as §1

defactinib = compound: CNC(=O)c1ccc(Nc2ncc(C(F)(F)F)c(NCc3nccnc3N(C)S(C)(=O)=O)n2)cc1 [defactinib]
Summary of the method: as §1

[2] = compound: CNc1nc(-c2ccc3c(N)n[nH]c3c2)cc(N2C[C@@H](C(=O)NC3CCCCC3)CC[C@H]2C)n1
Summary of the method: as §1

encorafenib = compound: COC(=O)N[C@@H](C)CNc1nccc(-c2cn(C(C)C)nc2-c2cc(Cl)cc(NS(C)(=O)=O)c2F)n1 [encorafenib]
Summary of the method: as §1

[3] = compound: COC(=O)[C@H](CCSC)NC(=O)C1=C(C=C(C=C1)NC[C@H](CS)N)C2=CC=CC=C2
Summary of the method: as §1

alisertib = compound: COc1cc(Nc2ncc3c(n2)-c2ccc(Cl)cc2C(c2c(F)cccc2OC)=NC3)ccc1C(=O)O [alisertib]
Summary of the method: as §1

[4] = compound: COc1cc2nc(-c3cc(F)ccc3O)nc(N[C@@H]3CNC[C@H]3C(C)(C)O)c2cc1OC
Summary of the method: as §1

gefitinib = compound: COc1cc2ncnc(Nc3ccc(F)c(Cl)c3)c2cc1OCCCN1CCOCC1 [gefitinib]
Summary of the method: as §1

Measured: log2 fold change

AIFM2 (UniProt Q9BRQ8)
inactive: alvocidib -0.032 | Tubastatin A 0.044 | [1] 0.114 | defactinib 0.045 | [2] 0.099 | encorafenib 0.024 | [3] 0.107 | alisertib -0.032 | [4] -0.034 | gefitinib 0.038

AMD1 (UniProt P17707)
inactive: alvocidib -0.039 | Tubastatin A -0.084 | [1] 0.071 | defactinib -0.003 | [2] 0.008 | encorafenib -0.08 | [3] -0.107 | alisertib 0.027 | [4] 0.261 | gefitinib 0.041

ALDH1B1 (UniProt P30837)
active: [1] 0.233
inactive: alvocidib 0.168 | Tubastatin A 0.01 | defactinib -0.029 | [2] 0.007 | encorafenib -0.008 | [3] 0.127 | alisertib -0.002 | [4] 0.006 | gefitinib -0.026

ADAMTS5 (UniProt Q9UNA0)
inactive: alvocidib -0.33 | Tubastatin A 0.149 | [1] 0.105 | defactinib -0.052 | [2] 0.278 | encorafenib -0.134 | [3] -0.012 | alisertib 0.073 | [4] 0.109 | gefitinib -0.093

AKAP8L (UniProt Q9ULX6)
inactive: alvocidib -0.003 | Tubastatin A -0.183 | [1] 0.008 | defactinib 0.003 | [2] -0.109 | encorafenib 0.059 | [3] -0.032 | alisertib 0.043 | [4] 0.011 | gefitinib 0.009

ANXA1 (UniProt P04083)
inactive: alvocidib -0.025 | Tubastatin A -0.005 | [1] -0.021 | defactinib -0.007 | [2] -0.055 | encorafenib -0.021 | [3] 0.028 | alisertib 0.001 | [4] 0.008 | gefitinib -0.012

ANXA5 (UniProt P08758)
inactive: alvocidib 0.04 | Tubastatin A 0 | [1] -0.023 | defactinib -0.002 | [2] -0.067 | encorafenib -0.016 | [3] 0.049 | alisertib 0.052 | [4] -0.009 | gefitinib 0.049

ADRM1 (UniProt Q16186)
inactive: alvocidib 0.009 | Tubastatin A -0.064 | [1] -0.027 | defactinib 0.003 | [2] 0.011 | encorafenib -0.033 | [3] 0.118 | alisertib 0.032 | [4] -0.001 | gefitinib -0.009

APAF1 (UniProt O14727)
inactive: alvocidib -0.006 | Tubastatin A -0.174 | [1] -0.026 | defactinib -0.015 | [2] 0.008 | encorafenib -0.017 | [3] 0.129 | alisertib -0.027 | [4] 0.061 | gefitinib 0.017

ADAR isoform 4 (UniProt P55265)
Chain of UniProt P55265 (P55265 whole entry, looked up): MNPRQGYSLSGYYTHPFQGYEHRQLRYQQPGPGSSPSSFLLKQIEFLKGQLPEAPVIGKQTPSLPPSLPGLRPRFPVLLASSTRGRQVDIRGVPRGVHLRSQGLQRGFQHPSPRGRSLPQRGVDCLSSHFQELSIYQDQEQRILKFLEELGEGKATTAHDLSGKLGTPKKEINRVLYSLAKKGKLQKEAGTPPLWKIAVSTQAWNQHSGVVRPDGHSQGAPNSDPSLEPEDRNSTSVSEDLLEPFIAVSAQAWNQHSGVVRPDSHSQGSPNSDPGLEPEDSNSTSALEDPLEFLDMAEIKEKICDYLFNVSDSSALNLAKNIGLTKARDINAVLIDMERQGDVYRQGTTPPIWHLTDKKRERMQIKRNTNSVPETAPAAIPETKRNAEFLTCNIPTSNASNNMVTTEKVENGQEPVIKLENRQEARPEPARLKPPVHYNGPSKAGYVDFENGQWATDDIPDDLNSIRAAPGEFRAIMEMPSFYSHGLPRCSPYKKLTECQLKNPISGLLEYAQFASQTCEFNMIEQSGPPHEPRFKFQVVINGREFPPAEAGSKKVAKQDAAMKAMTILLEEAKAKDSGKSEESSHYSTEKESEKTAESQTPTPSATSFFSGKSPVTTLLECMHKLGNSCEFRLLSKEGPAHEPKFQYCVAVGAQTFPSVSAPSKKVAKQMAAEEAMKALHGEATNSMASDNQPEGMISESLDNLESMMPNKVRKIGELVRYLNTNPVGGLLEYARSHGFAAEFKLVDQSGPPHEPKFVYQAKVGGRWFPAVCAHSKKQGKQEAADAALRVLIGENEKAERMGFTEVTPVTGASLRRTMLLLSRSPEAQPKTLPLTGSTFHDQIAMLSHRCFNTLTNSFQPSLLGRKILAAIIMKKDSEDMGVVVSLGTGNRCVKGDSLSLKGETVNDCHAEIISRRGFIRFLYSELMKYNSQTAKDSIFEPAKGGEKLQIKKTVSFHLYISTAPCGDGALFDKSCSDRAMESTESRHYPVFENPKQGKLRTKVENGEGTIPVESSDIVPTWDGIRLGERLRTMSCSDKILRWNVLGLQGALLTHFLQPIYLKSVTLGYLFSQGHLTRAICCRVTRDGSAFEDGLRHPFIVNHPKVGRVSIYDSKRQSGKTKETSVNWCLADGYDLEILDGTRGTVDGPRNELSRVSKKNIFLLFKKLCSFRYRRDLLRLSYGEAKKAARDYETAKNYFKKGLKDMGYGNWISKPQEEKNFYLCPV
inactive: alvocidib -0.004 | Tubastatin A -0.167 | [1] 0.012 | defactinib 0.054 | [2] -0.001 | encorafenib 0.052 | [3] -0.041 | alisertib 0.045 | [4] 0.013 | gefitinib 0.02

ANXA2 isoform 2 (UniProt P07355)
inactive: alvocidib 0.012 | Tubastatin A 0.013 | [1] -0.012 | defactinib -0.011 | [2] -0.026 | encorafenib -0.03 | [3] -0.007 | alisertib 0.002 | [4] 0.003 | gefitinib -0.009

ARHGAP25 isoform 4 (UniProt P42331)
inactive: alvocidib -0.032 | Tubastatin A -0.122 | [1] 0.04 | defactinib 0.055 | [2] 0.054 | encorafenib -0.009 | [3] 0.038 | alisertib 0.012 | [4] -0.004 | gefitinib -0.009

ALDH5A1 isoform 2 (UniProt P51649)
inactive: alvocidib 0.063 | Tubastatin A 0.048 | [1] 0.007 | defactinib 0.016 | [2] -0.02 | encorafenib -0.028 | [3] 0.077 | alisertib 0.001 | [4] 0.006 | gefitinib -0.042

ASCC2 (UniProt Q9H1I8)
Chain of UniProt Q9H1I8 (Q9H1I8 whole entry, looked up): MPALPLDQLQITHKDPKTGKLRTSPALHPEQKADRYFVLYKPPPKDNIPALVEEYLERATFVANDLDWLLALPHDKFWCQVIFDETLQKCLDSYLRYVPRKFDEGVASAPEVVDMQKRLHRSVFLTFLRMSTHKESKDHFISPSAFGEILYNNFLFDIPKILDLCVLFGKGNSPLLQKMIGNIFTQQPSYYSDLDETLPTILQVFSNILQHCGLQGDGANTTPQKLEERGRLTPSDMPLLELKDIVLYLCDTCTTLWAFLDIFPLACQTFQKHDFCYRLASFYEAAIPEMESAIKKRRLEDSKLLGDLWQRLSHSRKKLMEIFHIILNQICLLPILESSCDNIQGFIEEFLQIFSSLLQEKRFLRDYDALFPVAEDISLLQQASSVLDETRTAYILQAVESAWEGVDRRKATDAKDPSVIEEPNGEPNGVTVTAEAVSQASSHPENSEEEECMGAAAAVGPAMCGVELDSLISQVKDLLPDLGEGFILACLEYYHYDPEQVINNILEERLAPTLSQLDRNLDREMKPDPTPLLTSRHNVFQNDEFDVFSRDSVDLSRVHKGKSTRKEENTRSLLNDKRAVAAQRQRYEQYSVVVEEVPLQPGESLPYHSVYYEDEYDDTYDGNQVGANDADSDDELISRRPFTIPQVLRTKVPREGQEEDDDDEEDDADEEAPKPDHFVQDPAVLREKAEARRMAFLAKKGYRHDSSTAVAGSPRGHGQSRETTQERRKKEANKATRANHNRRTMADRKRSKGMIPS
inactive: alvocidib -0.009 | Tubastatin A -0.105 | [1] 0.002 | defactinib 0 | [2] -0.003 | encorafenib 0.007 | [3] 0.037 | alisertib -0.014 | [4] 0.016 | gefitinib -0.057

ANXA11 (UniProt P50995)
inactive: alvocidib -0.025 | Tubastatin A 0.017 | [1] 0.009 | defactinib -0.012 | [2] -0.019 | encorafenib -0.004 | [3] 0.027 | alisertib 0.015 | [4] -0.015 | gefitinib -0.014

ALG13 (UniProt Q9NP73)
Chain of UniProt Q9NP73 (Q9NP73 whole entry, looked up): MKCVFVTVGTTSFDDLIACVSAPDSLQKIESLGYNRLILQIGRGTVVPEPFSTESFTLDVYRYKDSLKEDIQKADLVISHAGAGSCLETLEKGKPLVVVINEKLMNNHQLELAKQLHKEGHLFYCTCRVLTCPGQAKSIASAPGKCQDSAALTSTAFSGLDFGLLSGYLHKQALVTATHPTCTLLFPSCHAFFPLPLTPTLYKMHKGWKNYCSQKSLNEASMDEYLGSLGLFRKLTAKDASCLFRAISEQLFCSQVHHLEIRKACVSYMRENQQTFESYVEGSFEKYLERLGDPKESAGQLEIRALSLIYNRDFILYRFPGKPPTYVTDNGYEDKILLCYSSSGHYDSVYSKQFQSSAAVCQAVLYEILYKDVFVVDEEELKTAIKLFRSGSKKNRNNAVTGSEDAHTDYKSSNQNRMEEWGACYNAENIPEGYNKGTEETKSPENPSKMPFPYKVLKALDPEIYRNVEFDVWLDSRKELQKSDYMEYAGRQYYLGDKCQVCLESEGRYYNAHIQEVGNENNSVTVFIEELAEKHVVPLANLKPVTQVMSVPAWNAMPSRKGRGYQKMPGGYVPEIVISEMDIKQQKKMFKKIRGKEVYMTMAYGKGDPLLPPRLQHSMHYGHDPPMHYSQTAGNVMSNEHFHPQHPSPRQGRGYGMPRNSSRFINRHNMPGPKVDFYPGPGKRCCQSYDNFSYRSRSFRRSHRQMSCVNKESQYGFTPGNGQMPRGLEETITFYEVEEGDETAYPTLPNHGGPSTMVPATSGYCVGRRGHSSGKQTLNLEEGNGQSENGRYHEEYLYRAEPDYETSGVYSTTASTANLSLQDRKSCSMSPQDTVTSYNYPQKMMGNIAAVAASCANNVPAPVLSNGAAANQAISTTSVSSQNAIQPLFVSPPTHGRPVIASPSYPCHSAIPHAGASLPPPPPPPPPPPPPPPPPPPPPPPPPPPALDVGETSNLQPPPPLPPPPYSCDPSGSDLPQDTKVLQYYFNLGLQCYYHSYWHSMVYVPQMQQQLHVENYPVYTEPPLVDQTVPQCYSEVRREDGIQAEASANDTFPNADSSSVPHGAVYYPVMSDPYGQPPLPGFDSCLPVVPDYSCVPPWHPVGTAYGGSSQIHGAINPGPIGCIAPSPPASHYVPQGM
inactive: alvocidib -0.039 | Tubastatin A -0.065 | [1] 0.122 | defactinib 0.028 | [2] 0.053 | encorafenib 0.059 | [3] -0.082 | alisertib -0.059 | [4] 0 | gefitinib -0.224

ASNS (UniProt P08243)
Chain of UniProt P08243 (P08243 whole entry, looked up): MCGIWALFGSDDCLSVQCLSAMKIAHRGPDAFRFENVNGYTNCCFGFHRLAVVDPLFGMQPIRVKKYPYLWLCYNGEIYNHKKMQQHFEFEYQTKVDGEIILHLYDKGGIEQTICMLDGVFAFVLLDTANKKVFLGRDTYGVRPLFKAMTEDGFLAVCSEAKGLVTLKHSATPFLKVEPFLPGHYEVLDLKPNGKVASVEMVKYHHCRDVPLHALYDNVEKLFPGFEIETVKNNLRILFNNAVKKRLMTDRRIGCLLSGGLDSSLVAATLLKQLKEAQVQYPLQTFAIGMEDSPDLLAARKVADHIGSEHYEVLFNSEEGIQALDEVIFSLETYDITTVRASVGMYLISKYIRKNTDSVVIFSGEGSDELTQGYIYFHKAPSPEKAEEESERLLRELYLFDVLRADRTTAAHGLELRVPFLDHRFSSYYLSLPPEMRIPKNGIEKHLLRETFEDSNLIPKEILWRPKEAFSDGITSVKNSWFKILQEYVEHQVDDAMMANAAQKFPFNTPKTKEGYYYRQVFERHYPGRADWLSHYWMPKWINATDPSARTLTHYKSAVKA
inactive: alvocidib 0.019 | Tubastatin A -0.025 | [1] -0.036 | defactinib 0.006 | [2] 0.027 | encorafenib -0.009 | [3] -0.12 | alisertib 0.019 | [4] 0.009 | gefitinib 0.004

AMMECR1 (UniProt Q9Y4X0)
inactive: alvocidib -0.014 | Tubastatin A 0.022 | [1] 0.02 | defactinib 0.02 | [2] 0.003 | encorafenib 0.02 | [3] -0.01 | alisertib -0.031 | [4] 0.011 | gefitinib -0.019

ASB6 (UniProt Q9NWX5)
inactive: alvocidib 0.097 | Tubastatin A 0.014 | [1] -0.006 | defactinib 0.019 | [2] 0.099 | encorafenib -0.1 | [3] 0.174 | alisertib -0.001 | [4] 0.073 | gefitinib -0.046

ALDH18A1 (UniProt P54886)
Chain of UniProt P54886 (P54886 whole entry, looked up): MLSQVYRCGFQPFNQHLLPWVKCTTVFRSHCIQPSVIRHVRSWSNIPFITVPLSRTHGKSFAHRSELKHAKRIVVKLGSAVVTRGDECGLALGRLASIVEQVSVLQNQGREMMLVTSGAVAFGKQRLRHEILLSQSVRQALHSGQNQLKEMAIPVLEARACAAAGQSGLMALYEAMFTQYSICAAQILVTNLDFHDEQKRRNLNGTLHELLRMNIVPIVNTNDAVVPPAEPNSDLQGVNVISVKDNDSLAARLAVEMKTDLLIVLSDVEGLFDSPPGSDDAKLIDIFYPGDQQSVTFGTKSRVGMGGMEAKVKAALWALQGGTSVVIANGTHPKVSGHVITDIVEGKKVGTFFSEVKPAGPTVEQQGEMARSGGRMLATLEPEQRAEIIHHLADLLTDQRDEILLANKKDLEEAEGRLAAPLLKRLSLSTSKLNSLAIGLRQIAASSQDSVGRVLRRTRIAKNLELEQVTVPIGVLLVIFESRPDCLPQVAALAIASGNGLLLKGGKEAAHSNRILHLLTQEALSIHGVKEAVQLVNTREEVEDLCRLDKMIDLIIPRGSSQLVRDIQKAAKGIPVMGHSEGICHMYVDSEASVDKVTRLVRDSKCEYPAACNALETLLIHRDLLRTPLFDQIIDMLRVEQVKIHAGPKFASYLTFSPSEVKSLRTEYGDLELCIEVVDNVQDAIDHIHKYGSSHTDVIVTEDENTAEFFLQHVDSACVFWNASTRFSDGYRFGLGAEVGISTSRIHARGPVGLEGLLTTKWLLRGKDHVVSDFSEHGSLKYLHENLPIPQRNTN
inactive: alvocidib -0.005 | Tubastatin A -0.049 | [1] 0.005 | defactinib 0.006 | [2] -0.01 | encorafenib -0.009 | [3] 0.062 | alisertib 0.01 | [4] 0.017 | gefitinib 0.001

AP4B1 (UniProt Q9Y6B7)
inactive: alvocidib -0.053 | Tubastatin A -0.021 | [1] -0.051 | defactinib -0.001 | [2] 0.041 | encorafenib 0.057 | [3] -0.01 | alisertib -0.014 | [4] -0.121 | gefitinib 0.031

ADK (UniProt P55263)
Chain of UniProt P55263 (P55263 whole entry, looked up): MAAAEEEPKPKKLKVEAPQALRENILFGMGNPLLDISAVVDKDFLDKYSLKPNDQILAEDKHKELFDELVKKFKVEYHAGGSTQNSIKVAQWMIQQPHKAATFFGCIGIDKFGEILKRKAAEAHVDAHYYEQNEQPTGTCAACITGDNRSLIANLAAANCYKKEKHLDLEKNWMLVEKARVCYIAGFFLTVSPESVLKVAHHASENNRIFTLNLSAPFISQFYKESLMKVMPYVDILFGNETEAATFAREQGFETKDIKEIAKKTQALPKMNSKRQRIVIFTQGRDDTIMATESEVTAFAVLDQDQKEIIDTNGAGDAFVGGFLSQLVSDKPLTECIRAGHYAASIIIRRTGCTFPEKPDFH
inactive: alvocidib 0.246 | Tubastatin A -0.025 | [1] 0.178 | defactinib 0.026 | [2] 0 | encorafenib -0.048 | [3] 0.068 | alisertib -0.063 | [4] -0.015 | gefitinib 0.158

ANLN (UniProt Q9NQW6)
inactive: alvocidib -0.037 | Tubastatin A -0.196 | [1] 0.058 | defactinib 0.012 | [2] 0.011 | encorafenib 0.036 | [3] 0.102 | alisertib 0.051 | [4] 0.004 | gefitinib 0.03

AMPD3 isoform 4 (UniProt Q01432)
inactive: alvocidib 0.012 | Tubastatin A 0.027 | [1] 0.015 | defactinib 0.011 | [2] -0.034 | encorafenib -0.013 | [3] 0.103 | alisertib 0.008 | [4] -0.068 | gefitinib 0.012

AKT2 (UniProt P31751)
inactive: alvocidib 0.001 | Tubastatin A -0.061 | [1] 0.036 | defactinib -0.013 | [2] -0.064 | encorafenib 0.028 | [3] 0.037 | alisertib 0.003 | [4] -0.005 | gefitinib -0.013

ALDH2 (UniProt P05091)
inactive: alvocidib 0.059 | Tubastatin A -0.006 | defactinib -0.03 | [2] -0.051 | encorafenib 0.006 | [3] -0.03 | alisertib 0.037 | [4] -0.016 | gefitinib 0.014
active: [1] 0.437

ABHD11 (UniProt Q8NFV4)
inactive: alvocidib 0 | Tubastatin A 0.032 | [1] -0.066 | defactinib 0.034 | [2] 0.087 | encorafenib -0.028 | [3] 0.173 | alisertib -0.027 | [4] 0.022 | gefitinib 0.004
